Reference: PubChem BioAssay (NCATS)
Inconclusive results are not listed. Calls of active or inactive are those of the source. Unless noted, calls come from the whole dose curve; as a rule, active = well fitted curve in the direction sought with a large enough effect; inconclusive = small, poorly fitted or top-dose-only effect, or another doubt; inactive = no such curve, though single readings can be large; an effect the other way counts as inactive or inconclusive.

What was measured:
[1] = Cytometry Cell-Based qHTS for Inhibitors of the mTORC1 Signaling Pathway in MEF cells (AID 2668);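 note: Tsc2-/- p53-/- mouse embryonic fibroblasts stably re-expressing wild-type Tsc2; percent cells positive for phospho-rpS6 Ser235/236 relative to propidium iodide stain; series mostly up to about 38 µM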
How it was run: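 WT MEFs (Tsc2-/-, p53-/- stably re-expressing WT Tsc2) in DMEM + 10% FBS received compounds 24 hrs after plating, for 24 hrs at 37 degree Celsius. Fixed cells stained with Alexa-488 anti-phospho-rpS6 Ser235/236 and propidium iodide; laser-scanning cytometry read-out.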

[2] = molecular target: Ubiquitin carboxyl-terminal hydrolase 2 (Homo sapiens) (UniProt O75604); assay: qHTS Validation Assay for Inhibitors of Ubiquitin-specific Protease USP2a Using CHOP2 as the Reporter (AID 463106)
How it was run: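 Inhibition is expressed relative to NEM as the full-inhibition control, with concentration-response curves classed by fit quality, magnitude and activity. Enzyme (USP2 core, 10nM) meets 25nM Ub-CHOP2 after compound preincubation; readings are taken at 60min.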

[3] = molecular target: DNA polymerase III PolC-type (Bacillus subtilis (strain 168)) (UniProt P13267); assay: qHTS Validation Assay for the Inhibitors of DNA Replication in Gram-Positive Bacteria (AID 485295);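 note: PicoGreen fluorescence of double-stranded DNA made on primed circular M13 template; series mostly up to about 57 µM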
How it was run: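 Reconstituted B. subtilis holoenzyme (Pol III, beta clamp, SSB, primase) was preincubated with compound at room temperature, then given single-stranded circular M13Gori plus dNTPs and NTPs. EDTA-containing PicoGreen stopped the reaction, and dsDNA product was read by fluorescence.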

[4] = molecular target: Tumor susceptibility gene 101 protein (Homo sapiens) (UniProt Q99816); assay: qHTS Validation Assay for Iinhibitors of HIV-1 Budding by Blocking the Interaction of PTAP/TSG101 (AID 485342; calls by dose curve)
How it was run: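 Tsg101 binding domain (10 uM final) in pH 7.5 HEPES/NaCl/Tween 20/EDTA/TCEP buffer was mixed with pin-transferred compounds, then FITC-labeled PTAP peptide (50 nM final) was added; after 20 min at r.t., fluorescence polarization was read.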

[5] = molecular target: Beta-2 adrenergic receptor (Homo sapiens) (UniProt P07550); assay: qHTS validation assay of beta-arrestin-biased ligands of beta2-adrenergic receptor (AID 485366)
How it was run: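 Agonist activity is measured as luciferase luminescence downstream of beta-arrestin recruitment to recombinant beta2-AR in Tango cells. Exposure lasts 18 hr at 37 degrees C, and curves are categorized by r2, response size and activity.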

[6] = molecular target: ATP-dependent 6-phosphofructokinase (Trypanosoma brucei brucei) (UniProt O15648); assay: qHTS Validation Assay to Find Inhibitors of T. brucei phosphofructokinase (AID 485368); details: outcome: dose series up to 57.5 µM
How it was run: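 Inhibition derived from concentration-response curves of luminescence, ranked by r2, response size and curve class; the underlying reaction used 1.25 nM PFK, 0.1 mM ATP and 0.5 mM F6P, 45 min, room temperature.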

[7] = Validation screen for inhibitors of Lassa infection (AID 463096; calls by dose curve)
[8] = qHTS Validation Assay to Find Inhibitors of Chronic Active B-Cell Receptor Signaling (AID 485345; active = well fitted curve in the direction sought with a large enough effect in the main read-out, with a control signal flat, not every such curve was filed as active)
How it was run: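 TMD8 ABC-DLBCL cells with dox-inducible green luciferase–IκBα fusion and red native luciferase; compounds 46 uM–3 nM, 4 h at 37C with doxycycline in 0.5% FBS IMDM. Green/red ratio normalized to basal and 10 uM MG-132.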

[9] = Quantitative high throughput screen for delayed death inhibitors of the malarial parasite plastid, 48 hour incubation (AID 488752); note: nearly all actives have a fitted effect of over 65% in size; note: potency is the fitted concentration of half-maximal effect
How it was run: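 Cultures: infected erythrocytes at final 2% hematocrit and 0.1% parasitemia in Albumax-supplemented RPMI. Parasites express integrated firefly luciferase. Incubation with compound lasts 48 h before luminescent detection of remaining reporter activity.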

[10] = Validation screen for small molecules that induce DNA re-replication in MCF 10A normal breast cells (AID 463097); note: nearly all actives have a fitted effect of over 60% in size
How it was run: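 Readout: Hoechst nuclear fluorescence intensity, 405 ex / 500-530 em, by scanning plate imager; re-replication scored as increase in nuclei with elevated DNA content. Cells exposed to compound 48 hr, 37 C, 5% CO2 beforehand.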

Measured: Potency

Ubiquitin carboxyl-terminal hydrolase 2 (Homo sapiens), sequence (O75604 whole entry, looked up): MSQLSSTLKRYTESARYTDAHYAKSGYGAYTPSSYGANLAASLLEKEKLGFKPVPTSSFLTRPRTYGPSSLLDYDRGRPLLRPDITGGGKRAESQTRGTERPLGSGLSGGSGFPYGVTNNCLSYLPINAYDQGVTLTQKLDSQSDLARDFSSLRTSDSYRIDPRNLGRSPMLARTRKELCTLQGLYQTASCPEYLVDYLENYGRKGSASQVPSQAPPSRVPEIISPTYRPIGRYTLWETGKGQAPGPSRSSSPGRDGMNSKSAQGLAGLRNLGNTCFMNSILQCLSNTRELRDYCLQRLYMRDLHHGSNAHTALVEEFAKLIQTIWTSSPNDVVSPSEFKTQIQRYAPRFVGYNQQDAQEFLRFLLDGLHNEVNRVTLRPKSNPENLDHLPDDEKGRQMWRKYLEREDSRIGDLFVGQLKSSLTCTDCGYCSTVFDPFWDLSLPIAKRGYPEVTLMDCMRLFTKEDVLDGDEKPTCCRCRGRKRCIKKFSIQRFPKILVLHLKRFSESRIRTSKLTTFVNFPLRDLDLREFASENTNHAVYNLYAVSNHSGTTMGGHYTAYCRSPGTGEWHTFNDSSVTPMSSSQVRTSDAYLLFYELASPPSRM
Beta-2 adrenergic receptor (Homo sapiens), sequence (P07550 whole entry, looked up): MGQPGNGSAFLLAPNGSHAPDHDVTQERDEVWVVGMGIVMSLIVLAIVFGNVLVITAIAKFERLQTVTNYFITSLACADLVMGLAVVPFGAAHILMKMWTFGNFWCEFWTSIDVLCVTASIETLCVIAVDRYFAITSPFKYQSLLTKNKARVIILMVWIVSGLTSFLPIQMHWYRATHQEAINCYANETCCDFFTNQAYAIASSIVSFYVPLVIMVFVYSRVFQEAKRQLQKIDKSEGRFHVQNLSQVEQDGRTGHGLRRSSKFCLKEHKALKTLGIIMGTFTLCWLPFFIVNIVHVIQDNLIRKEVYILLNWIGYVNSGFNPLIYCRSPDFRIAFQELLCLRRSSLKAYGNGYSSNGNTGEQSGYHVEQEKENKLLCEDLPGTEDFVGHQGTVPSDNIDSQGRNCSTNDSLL
DNA polymerase III PolC-type (Bacillus subtilis (strain 168)), sequence (P13267 whole entry, looked up): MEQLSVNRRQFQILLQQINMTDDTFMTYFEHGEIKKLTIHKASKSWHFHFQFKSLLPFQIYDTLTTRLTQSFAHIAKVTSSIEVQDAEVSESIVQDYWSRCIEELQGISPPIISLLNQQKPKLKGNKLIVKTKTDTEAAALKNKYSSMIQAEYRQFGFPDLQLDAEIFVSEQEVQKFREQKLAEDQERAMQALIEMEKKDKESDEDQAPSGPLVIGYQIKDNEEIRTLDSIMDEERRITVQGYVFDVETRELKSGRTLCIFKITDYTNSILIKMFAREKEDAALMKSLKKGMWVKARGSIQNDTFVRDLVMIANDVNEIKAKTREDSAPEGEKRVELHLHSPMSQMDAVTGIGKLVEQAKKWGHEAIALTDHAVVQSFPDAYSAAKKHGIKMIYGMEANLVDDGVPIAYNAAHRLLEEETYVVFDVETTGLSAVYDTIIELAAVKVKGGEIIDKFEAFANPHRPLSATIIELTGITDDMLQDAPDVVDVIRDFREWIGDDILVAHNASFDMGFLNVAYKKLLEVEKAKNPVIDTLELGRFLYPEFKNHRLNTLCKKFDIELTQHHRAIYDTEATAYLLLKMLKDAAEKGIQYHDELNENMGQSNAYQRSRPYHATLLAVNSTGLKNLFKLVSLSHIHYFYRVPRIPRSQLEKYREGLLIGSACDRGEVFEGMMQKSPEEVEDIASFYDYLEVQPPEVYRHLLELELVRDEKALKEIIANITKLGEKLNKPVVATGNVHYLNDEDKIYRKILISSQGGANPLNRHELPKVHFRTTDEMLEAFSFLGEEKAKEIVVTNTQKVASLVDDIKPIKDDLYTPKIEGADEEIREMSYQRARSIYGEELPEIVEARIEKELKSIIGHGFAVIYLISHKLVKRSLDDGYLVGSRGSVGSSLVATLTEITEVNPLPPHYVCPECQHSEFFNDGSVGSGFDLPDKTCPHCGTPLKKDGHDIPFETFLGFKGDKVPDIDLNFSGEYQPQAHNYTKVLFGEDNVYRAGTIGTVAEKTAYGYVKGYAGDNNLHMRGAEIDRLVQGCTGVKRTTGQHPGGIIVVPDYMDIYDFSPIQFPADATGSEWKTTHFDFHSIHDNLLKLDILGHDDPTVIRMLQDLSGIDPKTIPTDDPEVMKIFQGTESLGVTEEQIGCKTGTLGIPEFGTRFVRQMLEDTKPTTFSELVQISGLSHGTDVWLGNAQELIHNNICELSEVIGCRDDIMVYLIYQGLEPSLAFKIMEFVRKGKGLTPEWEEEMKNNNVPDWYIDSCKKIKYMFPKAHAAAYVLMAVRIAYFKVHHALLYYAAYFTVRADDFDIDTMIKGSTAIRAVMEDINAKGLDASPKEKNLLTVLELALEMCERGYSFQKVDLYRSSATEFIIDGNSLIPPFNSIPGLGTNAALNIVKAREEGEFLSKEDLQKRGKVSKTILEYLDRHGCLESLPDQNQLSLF
ATP-dependent 6-phosphofructokinase (Trypanosoma brucei brucei), sequence (O15648 whole entry, looked up): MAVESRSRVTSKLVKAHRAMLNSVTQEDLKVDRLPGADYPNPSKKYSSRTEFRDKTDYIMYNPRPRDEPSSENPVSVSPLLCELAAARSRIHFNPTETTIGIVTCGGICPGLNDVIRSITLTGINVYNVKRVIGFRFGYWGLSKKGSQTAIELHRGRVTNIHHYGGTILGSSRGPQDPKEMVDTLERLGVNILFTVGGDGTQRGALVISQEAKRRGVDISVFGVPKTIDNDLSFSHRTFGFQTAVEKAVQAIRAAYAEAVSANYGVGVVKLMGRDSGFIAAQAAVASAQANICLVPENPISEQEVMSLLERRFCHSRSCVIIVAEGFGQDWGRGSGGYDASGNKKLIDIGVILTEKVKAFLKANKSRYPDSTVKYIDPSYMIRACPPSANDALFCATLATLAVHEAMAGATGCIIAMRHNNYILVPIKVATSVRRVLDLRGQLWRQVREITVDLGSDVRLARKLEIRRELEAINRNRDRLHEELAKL
Tumor susceptibility gene 101 protein (Homo sapiens), sequence (Q99816 whole entry, looked up, the tested form may be a part): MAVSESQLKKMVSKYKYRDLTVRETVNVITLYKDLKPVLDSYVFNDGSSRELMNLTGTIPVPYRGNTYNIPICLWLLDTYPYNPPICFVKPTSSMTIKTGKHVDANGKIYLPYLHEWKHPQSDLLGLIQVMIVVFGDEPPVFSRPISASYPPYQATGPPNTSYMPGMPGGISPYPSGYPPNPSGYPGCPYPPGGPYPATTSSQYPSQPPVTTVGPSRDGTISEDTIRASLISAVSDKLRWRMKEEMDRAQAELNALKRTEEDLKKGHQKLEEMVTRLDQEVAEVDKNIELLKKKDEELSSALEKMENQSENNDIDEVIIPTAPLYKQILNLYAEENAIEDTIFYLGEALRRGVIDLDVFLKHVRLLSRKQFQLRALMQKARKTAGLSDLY

O=C(CCCN1CCC2(CC1)C(=O)NCN2c1ccccc1)c1ccc(F)cc1
inactive: [1] | [2] | [3] | [4] | [5] | [6]

O=c1[nH]oc2c1CCNC2
inactive: [1] | [7] | [2] | [3] | [4] | [8] | [5] | [6] | [9]

O=C(O)CN(CCN(CC(=O)O)CC(=O)O)CCN(CC(=O)O)CC(=O)O
inactive: [7]

c1ccc2c(c1)CCCC2C1=NCCN1 (configuration not stated)
inactive: [7]

Cc1nc2c([nH]1)c(=O)n(C)c(=O)n2Cc1ccco1
inactive: [7]

CCC1(C)CC(=O)NC1=O (configuration not stated)
inactive: [7]

CC(=O)OCC(=O)[C@@]1(O)CC[C@H]2[C@@H]3CCC4=CC(=O)CC[C@]4(C)[C@H]3C(=O)C[C@@]21C
inactive: [7]

CC(C)c1cccc(C(C)C)c1O
inactive: [1] | [7] | [10] | [2] | [3] | [4] | [8] | [5] | [6] | [9]

O=P1(N(CCCl)CCCl)NCCCO1 (configuration not stated)
inactive: [1] | [7] | [10] | [2] | [3] | [4] | [8] | [5] | [6] | [9]

Cc1scc2c1N(C(=O)CN1CCN(C)CC1)c1ccccc1NC2=O
inactive: [7]

CNC[C@H](O)c1cccc(O)c1
inactive: [7]

CCN1CCC[C@H]1CNC(=O)c1cc(S(N)(=O)=O)ccc1OC
inactive: [7]

CC(NC(C)(C)C)C(=O)c1cccc(Cl)c1 (configuration not stated)
inactive: [1] | [7] | [10] | [2] | [3] | [4] | [8] | [5] | [9]

CN1C(=O)CCS(=O)(=O)C1c1ccc(Cl)cc1 (configuration not stated)
inactive: [1] | [7] | [10] | [2] | [3] | [4] | [8] | [5] | [6] | [9]

NC(N)=NC(=O)Cc1c(Cl)cccc1Cl
inactive: [7]

CN(C)C(=O)Oc1ccc[n+](C)c1
inactive: [7]

O=c1[nH]cnc2[nH]ncc12
inactive: [7]

CCN1CCC[C@H]1CNC(=O)c1c(O)c(Cl)cc(Cl)c1OC
inactive: [7]

C=C(C)[C@H]1CN[C@H](C(=O)O)[C@H]1CC(=O)O
inactive: [1] | [7] | [10] | [2] | [3] | [4] | [8] | [5] | [9]

Cc1ncsc1CCCl
inactive: [1] | [2] | [3] | [4] | [8] | [5] | [6]

O=C(NCC1CCCCN1)c1cc(OCC(F)(F)F)ccc1OCC(F)(F)F (configuration not stated)
inactive: [7]

COc1ccc2c(c1OC)C(=O)O[C@H]2[C@@H]1c2cc3c(cc2CCN1C)OCO3
inactive: [1] | [2] | [3] | [4] | [5] | [6] | [9]

CCC1(c2ccc(N)cc2)CCC(=O)NC1=O (configuration not stated)
inactive: [1] | [7] | [10] | [2] | [3] | [4] | [8] | [5] | [6] | [9]

CC(C)(C)NCC(O)c1ccccc1Cl (configuration not stated)
inactive: [1] | [7] | [10] | [2] | [3] | [4] | [8] | [5] | [9]

CCn1nc(C(=O)O)c(=O)c2cc3c(cc21)OCO3
inactive: [7]

CCCCC/C=C\C/C=C\C/C=C\C/C=C\CCCC(=O)NCC(=O)O
inactive: [1] | [7] | [10] | [3] | [4] | [8] | [5] | [9]

O=C(O)CCCc1ccc(N(CCCl)CCCl)cc1
inactive: [1] | [7] | [2] | [3] | [4] | [5] | [9]

NCCc1ccc(O)cc1
inactive: [1] | [7] | [10] | [2] | [3] | [4] | [8] | [5] | [6] | [9]

CC(C)(Oc1ccc(C2CC2(Cl)Cl)cc1)C(=O)O (configuration not stated)
inactive: [7]

Nc1cc(=O)[nH]c(N)n1
inactive: [7]

CC(C)N(CCC(C(N)=O)(c1ccccc1)c1ccccn1)C(C)C (configuration not stated)
inactive: [1] | [7] | [10] | [2] | [3] | [4] | [8] | [5] | [6] | [9]

NC(N)=Nc1nc(CSCC/C(N)=N/S(N)(=O)=O)cs1
inactive: [7]

O=c1c(-c2ccc(O)cc2)coc2cc(O)cc(O)c12
inactive: [7]

C[C@]12CCC(=O)C=C1CC[C@@H]1[C@@H]2CC[C@]2(C)C(=O)CC[C@@H]12
inactive: [10] | [9]

CC(=O)N1CCN(c2ccc(OC[C@H]3CO[C@](Cn4ccnc4)(c4ccc(Cl)cc4Cl)O3)cc2)CC1
active: [9] 8.28 µM
